Results on 28 compounds are retold here after ChEMBL document CHEMBL4513146, “CO-ADD screening of Karazin Kharkiv National University (Ukraine) compounds”.

Test [1] concerns Klebsiella pneumoniae. The conditions noted are these: Concentration 32 ug.mL-1;; ASSAY_TEST Inhibition of Bacterial Growth; detection method Absorption (OD600); MEDIA CAMHB; plate type 384well; NBS; CORNING #3640; time 18 hr.
The subject of test [2] is Candida albicans. The conditions noted are these: Concentration 32 ug.mL-1; ASSAY_TEST Inhibition of Fungal Growth; detection method Absorption (OD530).
Test [3] concerns Cryptococcus neoformans. The conditions noted are these: Concentration 32 ug.mL-1; ASSAY_TEST Inhibition of Fungal Growth; detection method Resazurin; Absorption (OD600-OD570); plate type 384well; NBS; CORNING #3640. For orientation: The colour change of resazurin is a common sign of viable cells or microbes.

In general, Inhibition refers to the drop in the measured response relative to a control, in per cent.

Potency and affinity values are given separately.

For `Cc1ccc(CSc2nnc3c(=O)n(-c4ccc(Br)cc4)ccn23)cc1`, the values for the Inhibition in test [1], in test [2] and in test [3] were 11.07%, 8.75% and -7.86%, respectively.
For `O=C(Cn1nc2c(Oc3ccccc3)nccn2c1=O)Nc1ccc(F)cc1Cl`, in that order: 3.51%, 0.77% and -10.04%.
On the same counts, the results for `O=C(Cn1nc2c(Sc3ccccc3)nccn2c1=O)Nc1ccc(Br)cc1F` are 9.23%, 5.59% and -9.93%.
For `CCOC(=O)c1ccccc1NC(=O)Cn1nc2ccc(Sc3ccc(C)cc3)nn2c1=O`, in that order: 14.69%, -1.17% and -9.49%.
In the case of `CCCCc1ccc(NC(=O)Cn2nc3ccc(C(=O)Nc4ccc(OC)cc4)cn3c2=O)cc1`, the Inhibition is recorded as -3.83% in test [1], 18.36% in test [2] and -8.8% in test [3].
On to `COc1ccc(NC(=O)c2ccc3nn(CC(=O)Nc4ccc(S(C)(=O)=O)cc4)c(=O)n3c2)cc1`, for which the Inhibition in test [1] was 1.84%; in test [2], 15.13%; in test [3], -4.16%.
On the same counts, the results for `Cc1ccc(C)c(Cn2nc3c(=O)n(-c4cccc(Cl)c4C)ccn3c2=O)c1` are 3.77%, 2.62% and -13.68%.
On the same counts, the results for `CCOc1ccc(-n2ccn3c(SCC(=O)c4ccc(OC)c(OC)c4)nnc3c2=O)cc1` are 7.92%, 3.75% and -6.73%.
In the case of `COC(=O)c1ccccc1NC(=O)Cn1nc2c3cc(-c4ccc(Cl)cc4)nn3ccn2c1=O`, the results for the Inhibition in test [1], in test [2] and in test [3] were 3.97%, 0.23% and -15.71%, respectively.
On the same counts, the results for `Cc1ccc(-c2ccc3nnc(CCC(=O)NCc4ccc(Br)cc4)n3n2)cc1` are 19%, 1.12% and -7.91%.
For `CCc1nnc2c(=O)n(CC(=O)Nc3ccc(C#N)cc3)c3ccccc3n12`, in that order: 5.17%, 10.64% and -24.76%.
As to `CCOc1ccc(NC(=O)Cn2nc3c(Oc4ccc(C)cc4)nccn3c2=O)cc1`, the Inhibition in test [1] is reported as 5.41%; in test [2], 0.26%; in test [3] it was -8.36%.
On the same counts, the results for `COc1ccc(NC(=O)Cn2nc3nc(Nc4ccc(F)cc4)ccn3c2=O)cc1Cl` are 7.26%, 4.14% and -6.17%.
For `CCc1ccc(NC(=O)Cn2nc3cc(C)nc(Nc4ccc(C)c(F)c4)n3c2=O)cc1`, in that order: 10.82%, 3.74% and -2.27%.
For `Cc1ccc(-n2ccn3c(=O)n(Cc4cccc(F)c4)nc3c2=O)cc1C`, in that order: 5.72%, 0.74% and -14.54%.
Consider `CCOc1ccc(C(=O)CSc2nnc3c(=O)n(-c4ccc(C)c(C)c4)ccn23)cc1`, for which the values for the Inhibition in test [1], in test [2] and in test [3] were 1.39%, 10.64% and -7.55%, respectively.
For `COc1ccc(NC(=O)C(C)Sc2nnc3c(=O)n(-c4cccc(OC)c4)ccn23)cc1` (centres undefined), in that order: 4.86%, -0.02% and -10.81%.
Consider `CCc1ccc(NC(=O)CSc2nnc3c(=O)n(-c4ccccc4)ccn23)cc1`, for which the Inhibition in test [1] is reported as 10.7%; in test [2], 2.07%; in test [3], -14.31%.
On the same counts, the results for `CC(=O)c1ccc(NC(=O)Cn2c(=O)c3nnc(C(C)C)n3c3ccccc32)cc1` are 9.51%, 0.56% and -14.82%.
On the same counts, the results for `O=C(Cn1nc2ccc(SCc3ccc(Cl)cc3)nn2c1=O)Nc1ccccc1` are 9.67%, 9.5% and -21.41%.
On the same counts, the results for `O=C(Cn1nc2c3cc(-c4ccc(F)cc4)nn3ccn2c1=O)NCc1ccccc1Cl` are 7.72%, 20.13% and -27.16%.
As to `CSc1cccc(NC(=O)Cn2nc3c(Sc4ccccc4)nccn3c2=O)c1`, the Inhibition in test [1] is listed as 1.1%; in test [2] it was 18.38%; in test [3] it was -12.89%.
For `N#Cc1cccc(Cn2nc3ccc(S(=O)(=O)N4CCCCCC4)cn3c2=O)c1`, in that order: 8.88%, -0.26% and -9.97%.
For `O=C(CCc1nnc2c(N3CCCCC3)nc3ccccc3n12)NCc1ccc(Cl)cc1`, in that order: 14.26%, 2.29% and -23.16%.
On the same counts, the results for `CCOC(=O)c1ccc(NC(=O)Cn2nc3c4sc(N5CCCC5)nc4ncn3c2=O)cc1` are -7.55%, 32.94% and -7.69%.
On to `CCc1ccccc1Sc1nccn2c(=O)n(CC(=O)Nc3ccc(C)cc3)nc12`, for which the Inhibition in test [1] is -4.69%; in test [2], 39.33%; in test [3] it was -9.26%.
On the same counts, the results for `CCOc1ccccc1NC(=O)Cn1nc2c(SC3CCCCC3)nccn2c1=O` are 10.39%, 5.31% and -21.42%.
For `Cc1c(Cl)cccc1-n1ccn2c(=O)n(Cc3cccc(F)c3)nc2c1=O`, in that order: 6.93%, 10.08% and -17.54%.
